Our source for the Potency and activity change, negative = inhibition values is PubChem BioAssay (Tox21).

The target of test [1] is Cytochrome P450 2C9 (Homo sapiens) (UniProt P11712). The test is described as follows: Cytochrome P450 Family 2 Subfamily C Member 9 (CYP2C9) small molecule antagonists: luciferase reporter qHTS assay (AID 1671198). Further: nearly all actives have a fitted effect of over 50% in size. The conditions noted are these: P450-Glo CYP2C9 enzyme assay, luciferin luminescence; series mostly up to 115 µM. Put shortly:
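P450-Glo proluciferin substrate with CYP2C9 enzyme; 10 min RT preincubation, then NADPH regeneration 1 h at 37C; luciferin detection reagent 20 min RT, luminescence in relative luminescence units.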

The target of test [2] is Cytochrome P450 1A2 (Homo sapiens) (UniProt P05177). The test is described as follows: Cytochrome P450 Family 1 Subfamily A Member 2 (CYP1A2) small molecule antagonists: luciferase reporter qHTS assay (AID 1671199). Further: nearly all actives have a fitted effect of over 50% in size. The conditions noted are these: P450-Glo CYP1A2 enzyme, luciferin luminescence, 1 h; series mostly up to 53 µM. In a few lines: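 Luminescence readout (relative luminescence units) after luciferin detection reagent, 20 min RT. Preceded by 1 h room-temperature CYP1A2 reaction with NADPH regeneration solution following 10 min compound preincubation with enzyme and proluciferin substrate. Furafylline positive control.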
Chain of Cytochrome P450 1A2 (Homo sapiens) (P05177 whole entry, looked up): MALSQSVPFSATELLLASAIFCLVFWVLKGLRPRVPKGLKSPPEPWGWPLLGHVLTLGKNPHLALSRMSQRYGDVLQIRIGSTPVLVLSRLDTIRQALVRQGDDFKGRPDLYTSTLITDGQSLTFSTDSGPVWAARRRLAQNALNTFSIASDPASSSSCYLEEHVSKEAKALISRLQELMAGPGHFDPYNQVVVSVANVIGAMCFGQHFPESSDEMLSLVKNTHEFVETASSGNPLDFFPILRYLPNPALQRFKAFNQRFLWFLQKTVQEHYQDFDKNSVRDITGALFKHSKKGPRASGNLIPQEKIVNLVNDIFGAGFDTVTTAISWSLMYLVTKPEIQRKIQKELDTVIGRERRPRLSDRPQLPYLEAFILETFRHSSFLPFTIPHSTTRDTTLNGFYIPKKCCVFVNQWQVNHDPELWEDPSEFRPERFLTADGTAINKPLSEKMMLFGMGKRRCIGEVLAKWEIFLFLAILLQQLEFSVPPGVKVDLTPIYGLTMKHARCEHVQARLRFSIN

For test [3], the target named is Voltage-gated inwardly rectifying potassium channel KCNH2 (Homo sapiens) (UniProt Q12809). Kind of test: Human Ether-a-go-go-Related Gene (hERG) channel small molecule antagonists: fluorescence cell-based qHTS assay (AID 1671200). Further: nearly all actives have a fitted effect of over 50% in size.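 On activity change, negative = inhibition: hERG-expressing U2OS cells given a thallium stimulus after FluxOR II dye loading.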 To be noted: hERG-U2OS cells, FluxOR thallium flux fluorescence; series mostly up to 76.8 µM. In a few lines:
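First, 1000 cells per well are seeded and cultured overnight at 37 C. Next, FluxOR II dye is loaded for 1 h at room temperature, protected from light. After 10 more minutes, stimulus is added and fluorescence is read.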
In general terms: Block of hERG is tested as a sign of cardiac risk.

The target of test [4] is Cytochrome P450 2C19 (Homo sapiens) (UniProt P33261). The test is described as follows: Cytochrome P450 Family 2 Subfamily C Member 19 (CYP2C19) small molecule antagonists: luciferase reporter qHTS assay (AID 1671197). Further: nearly all actives have a fitted effect of over 65% in size. To be noted: P450-Glo CYP2C19 enzyme, luciferin luminescence, 1 h; series mostly up to 52.9 µM. In a few lines: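 Quantitative high-throughput screen of the Tox21 library using CYP2C19 with proluciferin substrate. Reaction: NADPH regeneration, 37C, 1 h, after 10 min compound preincubation at room temperature. Readout: luminescence.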
Chain of Cytochrome P450 2C19 (Homo sapiens) (P33261 whole entry, looked up): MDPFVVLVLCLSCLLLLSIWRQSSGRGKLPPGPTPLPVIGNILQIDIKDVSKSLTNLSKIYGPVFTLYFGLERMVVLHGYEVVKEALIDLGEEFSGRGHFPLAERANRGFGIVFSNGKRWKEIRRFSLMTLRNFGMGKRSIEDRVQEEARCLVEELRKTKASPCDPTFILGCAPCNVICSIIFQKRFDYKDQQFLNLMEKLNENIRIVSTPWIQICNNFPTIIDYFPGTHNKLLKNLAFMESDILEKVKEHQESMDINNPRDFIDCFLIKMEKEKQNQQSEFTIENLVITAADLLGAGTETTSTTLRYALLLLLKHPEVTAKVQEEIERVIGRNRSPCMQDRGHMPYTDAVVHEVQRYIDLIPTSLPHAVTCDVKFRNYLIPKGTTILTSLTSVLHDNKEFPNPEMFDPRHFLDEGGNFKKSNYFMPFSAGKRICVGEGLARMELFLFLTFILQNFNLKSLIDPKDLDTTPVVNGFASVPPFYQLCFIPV
(In general: A reporter such as luciferase makes a cellular process visible.)

Test [5] has as its target Cytochrome P450 3A4 (Homo sapiens) (UniProt P08684). The test is described as follows: Cytochrome P450 Family 3 Subfamily A Member 4 (CYP3A4) small molecule antagonists: luciferase reporter qHTS assay (AID 1671201). Further: nearly all actives have a fitted effect of over 50% in size. To be noted: P450-Glo CYP3A4 enzyme, luciferin luminescence, 1 h; series mostly up to 115 µM. In a few lines:
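Enzyme and proluciferin substrate are mixed with test chemicals for 10 min, then NADPH regeneration system drives turnover for 1 h at room temperature. A detection reagent halts the reaction; luminescence after 20 min gives relative activity.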

Records with an inconclusive call do not appear. A number with no mark means an inactive call. Activity calls are given as the source filed them. The call rests on the fitted dose curve; in most records, active means well fitted curve in the direction sought with a large enough effect in the repeat runs; inconclusive means weak or mixed curves; inactive means no such curve, though single readings can be large; an effect the other way counts as inactive or inconclusive.
On the % scale 0 is the no-effect control and ±100 the full control effect; potency means the concentration at half of the fitted maximal effect.

Chain of Voltage-gated inwardly rectifying potassium channel KCNH2 (Homo sapiens) (Q12809 whole entry, looked up): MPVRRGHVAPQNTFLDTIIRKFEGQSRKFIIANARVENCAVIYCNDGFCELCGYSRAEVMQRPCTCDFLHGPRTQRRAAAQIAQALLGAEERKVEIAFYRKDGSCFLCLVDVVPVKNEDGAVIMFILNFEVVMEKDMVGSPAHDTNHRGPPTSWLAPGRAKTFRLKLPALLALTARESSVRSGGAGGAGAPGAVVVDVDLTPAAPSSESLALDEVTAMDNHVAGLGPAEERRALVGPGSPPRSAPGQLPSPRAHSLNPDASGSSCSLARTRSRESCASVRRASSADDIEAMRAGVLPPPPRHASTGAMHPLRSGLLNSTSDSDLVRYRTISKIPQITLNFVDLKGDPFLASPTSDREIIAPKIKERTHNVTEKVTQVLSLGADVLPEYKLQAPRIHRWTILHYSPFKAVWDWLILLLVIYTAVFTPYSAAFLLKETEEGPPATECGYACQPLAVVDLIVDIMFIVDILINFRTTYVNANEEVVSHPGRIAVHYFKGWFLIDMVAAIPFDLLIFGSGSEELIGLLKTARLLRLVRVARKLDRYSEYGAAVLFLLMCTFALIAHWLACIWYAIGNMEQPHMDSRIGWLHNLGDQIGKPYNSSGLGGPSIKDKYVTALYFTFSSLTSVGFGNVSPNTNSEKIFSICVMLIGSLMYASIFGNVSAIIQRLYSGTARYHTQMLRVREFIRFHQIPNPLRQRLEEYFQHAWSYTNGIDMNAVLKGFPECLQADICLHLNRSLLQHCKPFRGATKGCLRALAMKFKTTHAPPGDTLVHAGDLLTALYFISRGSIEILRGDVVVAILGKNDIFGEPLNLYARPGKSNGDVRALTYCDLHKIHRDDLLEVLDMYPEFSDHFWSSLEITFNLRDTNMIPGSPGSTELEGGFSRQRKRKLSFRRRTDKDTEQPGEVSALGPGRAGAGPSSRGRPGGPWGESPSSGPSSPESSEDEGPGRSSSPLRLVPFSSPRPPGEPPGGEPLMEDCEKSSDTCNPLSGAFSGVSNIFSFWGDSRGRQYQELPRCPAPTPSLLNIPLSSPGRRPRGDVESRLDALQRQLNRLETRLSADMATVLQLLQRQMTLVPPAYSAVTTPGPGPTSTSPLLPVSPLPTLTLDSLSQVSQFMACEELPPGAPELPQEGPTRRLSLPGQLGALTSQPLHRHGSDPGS
Chain of Cytochrome P450 3A4 (Homo sapiens) (P08684 whole entry, looked up): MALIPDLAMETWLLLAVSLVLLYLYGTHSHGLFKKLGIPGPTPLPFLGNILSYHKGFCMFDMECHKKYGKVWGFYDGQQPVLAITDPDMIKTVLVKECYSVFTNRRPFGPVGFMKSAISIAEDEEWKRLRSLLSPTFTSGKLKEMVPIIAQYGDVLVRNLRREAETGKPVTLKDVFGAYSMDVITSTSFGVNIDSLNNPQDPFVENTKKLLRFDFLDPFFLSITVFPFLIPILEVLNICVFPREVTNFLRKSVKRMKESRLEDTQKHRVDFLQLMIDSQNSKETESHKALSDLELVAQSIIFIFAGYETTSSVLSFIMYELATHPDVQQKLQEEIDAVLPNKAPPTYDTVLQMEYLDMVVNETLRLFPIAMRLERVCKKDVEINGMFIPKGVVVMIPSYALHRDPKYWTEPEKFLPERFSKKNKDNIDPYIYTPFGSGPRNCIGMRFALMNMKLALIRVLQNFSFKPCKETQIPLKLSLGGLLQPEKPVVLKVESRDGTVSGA
Chain of Cytochrome P450 2C9 (Homo sapiens) (P11712 whole entry, looked up): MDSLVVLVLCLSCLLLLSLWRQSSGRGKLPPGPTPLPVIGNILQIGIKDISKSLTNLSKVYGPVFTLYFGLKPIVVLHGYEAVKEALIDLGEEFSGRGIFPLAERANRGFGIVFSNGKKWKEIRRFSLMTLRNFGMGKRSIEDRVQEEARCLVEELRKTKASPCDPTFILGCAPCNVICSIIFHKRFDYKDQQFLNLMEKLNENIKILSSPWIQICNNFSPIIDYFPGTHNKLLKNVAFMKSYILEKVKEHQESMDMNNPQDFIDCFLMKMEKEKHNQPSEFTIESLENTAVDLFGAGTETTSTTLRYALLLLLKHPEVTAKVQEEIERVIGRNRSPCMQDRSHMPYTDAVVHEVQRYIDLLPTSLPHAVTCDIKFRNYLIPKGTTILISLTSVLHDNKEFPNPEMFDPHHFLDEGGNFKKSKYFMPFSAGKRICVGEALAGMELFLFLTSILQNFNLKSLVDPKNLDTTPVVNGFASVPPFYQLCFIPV

On to `Nc1ccc(S(=O)(=O)Nc2ccccc2)cc1`, for which the Potency entry in test [1], in test [2] and in test [3] was “inactive” throughout.
Consider `C=C(C)C(=O)OCCOCC`, for which the Potency is 80 µM (active) in test [4] and 40.1 µM (active) in test [2]. For the same compound, the Potency result in test [3] and in test [5] was “inactive” throughout.
Take `O=C(O)c1ccc(S(=O)(=O)O)cc1C(=O)O`: the Potency result in test [1], in test [2], in test [3] and in test [5] was “inactive” in each case.
With `O=[N+]([O-])c1ccc2[nH]ncc2c1`, the Potency result in test [1], in test [3] and in test [5] was “inactive” in each case. The Potency in test [2] was 31.7 µM (active).
On to `CCCCCCCCCCO[C@@H]1O[C@H](CO)[C@@H](O)[C@H](O)[C@H]1O`, for which the Potency result in test [1], in test [2], in test [3] and in test [5] was “inactive” throughout.
Take `CCCCc1ncc(/C=C(\Cc2cccs2)C(=O)O)n1Cc1ccc(C(=O)O)cc1`: the Potency result in test [4] and in test [3] was “inactive” each time.
On to `O=C(NCCO[N+](=O)[O-])c1cccnc1`, for which the Potency entry in test [1], in test [2] and in test [3] was “inactive” in each case.
Regarding `CCCC(=O)Nc1ccc(O)c(C(C)=O)c1`, the Potency entry in test [4], in test [3] and in test [5] was “inactive” in each case. Further, in test [2], the Potency is 9.77 µM (active).
As to `CN(C)CCOC(c1ccccc1)c1ccc(Br)cc1` (stereo not drawn), the results for the Potency in test [4], in test [2] and in test [3] were 13.8 µM (active), 17.4 µM (active) and 3.38 µM (active), respectively. Further, the Potency entry in test [5] was “inactive”.
As to `CCCOC(C(=O)OC1CCN(C)CC1)(c1ccccc1)c1ccccc1`, the Potency result in test [1] and in test [2] was “inactive” each time.
For the compound `CN(Cc1ccc(C(C)(C)C)cc1)Cc1cccc2ccccc12`, the Potency in test [4] is 8.71 µM (active); in test [3], 19 µM (active). The Potency result in test [5] was “inactive”.
On to `Cc1cc(C(=O)O)ccc1[N+](=O)[O-]`, for which the Potency result in test [1], in test [3] and in test [5] was “inactive” throughout. Besides, the Potency in test [2] is 40 µM (active).
With `c1ccc(-c2ccccn2)nc1`, the Potency entry in test [4], in test [3] and in test [5] was “inactive” throughout. Further, in test [2], the Potency is 71 µM (active).
As for `CCCCNc1ccc(C(=O)OCCOCCOCCOCCOCCOCCOCCOCCOCCOC)cc1`, the Potency in test [1] was 12.3 µM (active). The Potency entry in test [2] was “inactive”.
For the compound `CCCCO`, the Potency entry in test [3] is “inactive”.
Turning to `C[C@H]1C[C@H]2[C@@H]3CCC4=CC(=O)C=C[C@]4(C)[C@@]3(Cl)[C@@H](O)C[C@]2(C)[C@@]1(O)C(=O)CO`, in test [1], the Potency is 17.4 µM (active). Further, the Potency entry in test [2] and in test [5] was “inactive” each time.
Take `CC(=O)c1ccc2c(c1)N(CCCN1CCC(CCO)CC1)c1ccccc1S2`: the Potency in test [3] is 3.01 µM (active).
The same measure, in the same setting: the result for `O=C(c1ccc(F)cc1)C1CCN(CCn2c(=S)[nH]c3ccccc3c2=O)CC1` reads 0.601 µM (active).
`CN(C)C(=O)NC1(c2ccccc2)CCN(CC[C@@]2(c3ccc(F)c(F)c3)CN(C(=O)c3ccccc3)CCO2)CC1`: in test [2], the Potency result is “inactive”.
Turning to `Nc1cc(C(=O)O)c(O)c(S(=O)(=O)O)c1`, the Potency result in test [1], in test [3] and in test [5] was “inactive” in each case.
On to `CCc1c(C(=O)NN2CCCCC2)nn(-c2ccc(Cl)cc2Cl)c1-c1ccc(Br)cc1`, for which the Potency in test [1] is 8.94 µM (active). The Potency result in test [2] and in test [5] was “inactive” each time.
Turning to `C=CC(=O)OCCOCCOC(=O)C=C`, the Potency result in test [1], in test [3] and in test [5] was “inactive” each time.
With `O=C(O)CNCC(=O)O`, the activity change, negative = inhibition in test [1] was -0.595% [at 10.5 µM]; in test [2] it was -1.26% [at 10.5 µM]; in test [3], 4.26% [at 6.97 µM]; in test [5] it was 0.283% [at 10.5 µM].
Consider `C[N+](C)(C)CCOC(=O)CCC(=O)OCC[N+](C)(C)C`, for which the Potency entry in test [1], in test [2] and in test [5] was “inactive” each time.
For `CC(C)Nc1ccc(NC(C)C)c2c1C(=O)c1ccccc1C2=O`, the Potency in test [2] was 2.34 µM (active); in test [5], 3.3 µM (active). Further, in test [3], the Potency result is “inactive”.
Take `CN(C)CCN(Cc1ccc(Cl)cc1)c1ccccn1`: the Potency in test [3] is 2.39 µM (active). Besides, the Potency result in test [5] was “inactive”.
On to `Cc1cc(N)c2cc(NC(=O)Nc3ccc4nc(C)cc(N)c4c3)ccc2n1`, for which the Potency entry in test [3] was “inactive”.
Turning to `CC(=O)c1ccc2c(c1)N(CCCN(C)C)c1ccccc1S2`, the Potency result in test [1] and in test [5] was “inactive” throughout. Further, the Potency in test [2] is 11 µM (active).
Regarding `C=CC1CC2C=CC1C2` (stereo not drawn), the Potency result in test [1], in test [2], in test [3] and in test [5] was “inactive” each time.
Regarding `O=C(O)c1nc(Cl)c(Cl)c(Cl)c1Cl`, the Potency in test [1] was 39.9 µM (active). Further, the Potency entry in test [3] and in test [5] was “inactive” throughout.
With `CNCCCCOc1ccccc1Cc1ccccc1`, in test [1], the Potency entry is “inactive”. Further, in test [3], the Potency was 3.38 µM (active).
For the compound `CCN(CC)CCNc1ccc(CNC=O)c2sc3ccc(OC)cc3c(=O)c12`, the values for the Potency in test [1], in test [2] and in test [5] were 31.7 µM (active), 22.4 µM (active) and 20 µM (active), respectively. Also, the Potency entry in test [3] is “inactive”.
Take `O=C(OCCCCCCOC(=O)c1ccccc1)c1ccccc1`: the results for the Potency in test [1] and in test [2] were 7.96 µM (active) and 3.17 µM (active), respectively. In addition, the Potency entry in test [5] was “inactive”.
On to `O=C(O)C1(C(=O)Nc2ccc(Cl)cc2Cl)CC1`, for which the Potency was 15.9 µM (active) in test [1] and 39.9 µM (active) in test [2]. Further, the Potency entry in test [3] and in test [5] was “inactive” throughout.
`COc1ccc(-c2nc3ccc(C4=NNC(=O)CC4C)cc3[nH]2)cc1` (stereo not drawn): the Potency in test [2] is 3.63 µM (active). Further, the Potency result in test [3] and in test [5] was “inactive” each time.
With `COc1ccc(C)cc1[N+](=O)[O-]`, the Potency result in test [1] and in test [3] was “inactive” each time. Also, the Potency in test [2] is 10.2 µM (active); in test [5], 36.1 µM (active).
Turning to `CC(=O)[O][Al]`, the Potency result in test [3] was “inactive”.
Same read-out and setting: the result for `CCC(C)O` (stereo not drawn) reads “inactive”.
As for `C=CC(=O)OCCOc1ccccc1`, the Potency result in test [3] is “inactive”.
For `COc1cc(C(=O)OCCCN2CCCN(CCCOC(=O)c3cc(OC)c(OC)c(OC)c3)CC2)cc(OC)c1OC`, the Potency entry in test [2] is “inactive”. For the same compound, the Potency in test [3] is 6.01 µM (active).
Turning to `Cc1oc(-c2ccccc2)nc1CCOc1cccc2c1ccn2CCC(=O)O`, the Potency in test [1] was 22.4 µM (active). For the same compound, the Potency result in test [2], in test [3] and in test [5] was “inactive” in each case.
As for `CCOc1ccc(O)cc1`, the Potency entry in test [3] and in test [5] was “inactive” throughout.
Turning to `CN(C)CCCN1c2ccccc2Sc2ccccc21`, the Potency in test [3] is 9.52 µM (active).
In the case of `O=S(c1cc(Cl)cc(Cl)c1O)c1cc(Cl)cc(Cl)c1O`, in test [1], the Potency is 17.4 µM (active). For the same compound, the Potency result in test [3] and in test [5] was “inactive” each time.
In the case of `CN(C)CCN(Cc1ccccc1)c1ccccn1`, the Potency entry in test [1] and in test [5] was “inactive” throughout. Also, in test [3], the Potency is 9.52 µM (active).
In the case of `COCCCN1CCC(NC(=O)c2cc(Cl)c(N)c3c2OCC3)CC1`, the Potency in test [1] is 3.09 µM (active). In addition, the Potency result in test [2] and in test [5] was “inactive” throughout.
For the compound `CCCn1cnc2c1c(=O)n(CCCCC(C)=O)c(=O)n2C`, the Potency entry in test [1], in test [3] and in test [5] was “inactive” each time.
On to `Nc1ccc([N+](=O)[O-])c(C(F)(F)F)c1`, for which the Potency in test [2] was 11 µM (active). Besides, the Potency entry in test [3] and in test [5] was “inactive” each time.
As for `CC(C)(O)c1ccc(CNC(=O)c2cccnc2Oc2ccc(F)cc2)cc1`, the Potency in test [1] was 22.4 µM (active); in test [5], 31.7 µM (active). Further, in test [3], the Potency result was “inactive”.
`NCC(=O)O`: in test [3], the activity change, negative = inhibition is 0.344% [at 15.8 µM].
For `C#C[C@]1(O)CC[C@H]2[C@@H]3CCc4cc(OC5CCCC5)ccc4[C@H]3CC[C@@]21C`, the Potency in test [1] was 19.5 µM (active). Besides, the Potency result in test [3] is “inactive”.
In the case of `CCCCCCCCCCCCCCCCCCOS(=O)(=O)O`, the Potency entry in test [3] and in test [5] was “inactive” each time.
Regarding `C/C(=C(\CCOP(=O)(O)O)SC(=O)c1ccccc1)N(C=O)Cc1cnc(C)nc1N`, the activity change, negative = inhibition in test [3] was 1.89% [at 6.97 µM].
In the case of `CC(C)O.CC(C)O.CCOC(=O)/C=C(\C)O.CCOC(=O)/C=C(\C)O.[Ti]`, the Potency entry in test [3] is “inactive”.
